VP16 counter: Gal4-VP16 reporter inhibition counter-screen | Drosophila S2 Gal4-VP16 UAS-luciferase, luminescence, 20 h | Potency, µM (series often up to 53.6 µM), inactives show at the top dose activity, negative = inhibition, actives largely listed as inhibitors | hit rate 3.5% among 310,000;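 further: Gal4-VP16 expression switched on by copper sulfate through the metallothionein promoter; potency means the concentration at half of the fitted maximal effect; nearly all actives have a fitted effect of over 50% in size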
ELG1 repair inh: blocks ELG1-dependent DNA repair in HEK293T cells; HEK293T ELG1-luciferase reporter, luminescence, 16 h; DNA damage induced by 5-fluorouridine; Potency, µM (doses to about 46.1 µM), without a hit: top-dose activity change, negative = inhibition, usual class: inhibitors; hit rate 2.3% among 330,000; AID 504467; further: potency means the concentration at half of the fitted maximal effect; nearly all actives have a fitted effect of over 55% in size
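HEK293T cells expressing luciferase-tagged ELG1 (2,000/well) received 5-Fluorouridine plus compound or DMSO for 16 hr at 37 °C. Luciferase was read by ONE-Glo luminescence after 30 min at room temperature.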
FBPA coupling cs: counter-screen for Giardia aldolase inhibitors: coupling enzyme system; coupling enzyme system counterscreen, AmpLite Red fluorescence; activity change, negative = inhibition, % at 58.2 µM, hits read low; hit rate 0.67% among 290,000; AID 2472; in the data active means activity change below about -30%
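Activity here indicates interference with the coupling reaction, not aldolase inhibition. Compounds at 57.5 uM final met coupling enzymes for 10 min at RT; substrate and AmpLite Red detection followed, with a 525/598 nm fluorescence read after 20 min.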
TSHR antag: blocks TSH signaling through the human TSH receptor; TSHR-expressing cells, TSH-stimulated cAMP HTRF, 2 h; active compounds read low; activity change, negative = inhibition, % at 11.5 µM; hit rate 0.2% among 330,000; AID 504810;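 active means activity change below a set negative limit, meaning inhibition stronger than a set level, cut at about -70% in these data; inconclusive means activity change between two set negative limits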
Target sequence (P16473 whole entry, looked up): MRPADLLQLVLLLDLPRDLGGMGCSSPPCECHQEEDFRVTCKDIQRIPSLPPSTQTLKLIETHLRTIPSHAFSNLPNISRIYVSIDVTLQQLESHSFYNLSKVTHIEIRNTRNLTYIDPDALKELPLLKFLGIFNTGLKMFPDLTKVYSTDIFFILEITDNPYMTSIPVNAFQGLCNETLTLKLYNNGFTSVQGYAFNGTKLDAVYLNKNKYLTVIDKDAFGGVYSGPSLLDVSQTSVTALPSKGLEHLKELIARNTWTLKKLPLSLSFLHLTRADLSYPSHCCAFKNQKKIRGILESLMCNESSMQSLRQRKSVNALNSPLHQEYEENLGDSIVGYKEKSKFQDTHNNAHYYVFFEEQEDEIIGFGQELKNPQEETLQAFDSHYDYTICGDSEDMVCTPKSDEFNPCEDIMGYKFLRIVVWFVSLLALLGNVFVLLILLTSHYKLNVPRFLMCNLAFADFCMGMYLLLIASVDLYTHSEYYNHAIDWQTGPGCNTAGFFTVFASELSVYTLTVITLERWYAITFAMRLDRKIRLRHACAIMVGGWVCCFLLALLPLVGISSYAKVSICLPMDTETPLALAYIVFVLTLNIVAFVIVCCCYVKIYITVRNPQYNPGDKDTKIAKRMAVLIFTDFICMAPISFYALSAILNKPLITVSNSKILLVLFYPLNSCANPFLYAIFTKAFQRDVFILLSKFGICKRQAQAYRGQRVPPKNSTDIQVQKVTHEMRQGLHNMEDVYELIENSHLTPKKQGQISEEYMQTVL
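Inhibition of cAMP made by TSHR-expressing cells under TSH stimulation (4nM final, EC80; 2 h, 37 deg C) is quantified with a one-step lysis HTRF kit, anti-cAMP cryptate versus cAMP-d2.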
RORgamma inh: ROR gamma (mouse) transcription inhibition | P51450 | Drosophila S2 Gal4-RORgamma UAS-luciferase reporter, 20 h | Potency, µM (highest dose often 53.6 µM), without a hit: top-dose activity change, negative = inhibition, most hits filed as inhibitors | hit rate 5.4% among 310,000 | AID 2551; further: potency means the concentration at half of the fitted maximal effect; nearly all actives have a fitted effect of over 60% in size
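Schneider cells (Drosophila), stable Gal4 DBD–ROR gamma + UAS-luc; 1 hr cmpd preincubation; Cu2+ induction 700 uM final; 20 hr ambient; luminescence.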
Active calls of the source: *; ? = inconclusive; . = no result shown; [ ] = remark or other dose. In the library only some 8% were active in any assay of this set; here they are far more common. Unless noted, the call rests on the fitted dose curve; in most records, active means well fitted curve in the direction sought with a large enough effect; inconclusive means small, poorly fitted or top-dose-only effect, or another doubt; inactive means no such curve, though single readings can be large; an effect the other way counts as inactive or inconclusive. On the % scale 0 is the no-effect control and ±100 the full control effect.

SMILES	VP16 counter	ELG1 repair inh	FBPA coupling cs	TSHR antag	RORgamma inh
O=C(N/N=C1/CC(c2ccccc2)Oc2ccccc21)C1CC1 (stereo not drawn)	-15.1%	6.5%	-2.3	0.4	11.2µM*
CC(C)(C)c1ccc2c(c1)C(=O)c1ccccc1C2=O	-20.7%	?	5.7	-0.8	42.8%
COc1ccc(OC2C(O)COC2/C=C/c2ccccc2)cc1 (stereo not drawn)	9.9%[10 µM]	.	0.5	.	10.7%[10 µM]
Cc1c(C(=O)NCCN2CCCC(O)C2)oc2c(F)cccc12 (stereo not drawn)	-3.4%	-8.6%	.	3.3	-25.7%
CNC(=O)c1[nH]cnc1C(=O)N[C@@H](Cc1ccccc1)C(=O)OCc1ccccc1	?	?	0.3	-15.1	17.8µM*
CCOC(=O)c1ccc(NC(=S)NN)cc1	?	2.5%	0.8	17.2	10µM*
Cc1ccc(Cl)cc1Nc1nc(N2CCOCC2)nc(N2CCOCC2)n1	16.1%	?	-3.1	-7.6	-1.8%
CC1C(=O)Nc2ccc(S(=O)(=O)NCCc3ccc(Cl)cc3)cc2NC1=O (stereo not drawn)	0.3%	3.3%	-0.1	-0.7	1.0%
Cc1ccc(NC(=O)C2CC(=O)N/C(=N/NC(=O)c3ccc(C)cc3)S2)cc1 (stereo not drawn)	10µM*	8.9%	1.4	-4.8	2.24µM*
CC(=O)[C@@H]1[C@@H](C(=O)c2ccccc2)[C@]2(C(=O)Nc3ccccc32)[C@H]2C=Cc3cc(F)ccc3N12	?	-0.1%	-3.7	6.6	?
Fc1ccccc1/C=C1\CCCC2=C1NC(=S)NC2c1ccccc1F (stereo not drawn)	11.2µM*	?	0.3	-5.3	2.51µM*
Cc1ccc(CNC(=S)NC2CCC(C(C)(C)C)CC2)cc1 (stereo not drawn)	5.01µM*	-4.7%	0.3	2.9	2.82µM*
Oc1c(N=NC(=S)Nc2ccccc2F)c2ccccc2n1Cc1ccc(Cl)cc1	-14.0%	?	-1.9	1.1	3.98µM*
S=C(NCCN1CCOCC1)N/N=C/c1ccccc1	?	0.0%	0.0	-3.6	12.6µM*
Cc1noc(C)c1C(=O)N(C)CC(=O)Nc1ccc(F)c(F)c1F	.	4.7%	.	0.9	.
CCSc1n[nH]c2nc3c(c(=O)n12)C1(CCCC1)Cc1ccccc1-3	-2.8%	-0.9%	-0.6	-19.3	14.1µM*
Cc1cc(NC(=O)CSc2nc(C(C)C)nc3ccccc23)no1	-23.0%	14.6µM*	0.7	3.3	?
COc1ccc(C(=O)NNC(=O)c2ccc3ccccc3c2O)cc1	.	1.9%	2.5	9.2	.
CN(CC(=O)Nc1cccc(F)c1)C(=O)c1ccccc1OCC(=O)Nc1cccc(C(F)(F)F)c1	.	?	.	-1.9	.
CCOc1ccc(/C=N/NC(=O)C(OC)c2ccccc2)cc1 (stereo not drawn)	6.0%	6.1%	-3.0	-7.5	25.2%
CCOC(=O)c1sc(NC(=O)CSc2n[nH]c(-c3ccncc3)n2)c(C#N)c1C	-4.7%	18.4µM*	4.4	-74.5*	1.3%
COc1cccc(Cn2c(=O)cnc3cnc(N4CCOCC4)nc32)c1	0.3%	.	0.6	.	-32.1%
S=C1CCSc2ccc(Cl)cc2N1	10µM*	1.7%	-0.3	2.1	3.98µM*
CCN(CC)S(=O)(=O)c1ccc(C(=O)NCC2CCCCC2)cc1	29.3%	0.4%	0.1	13.0	37.6%
CCCCC1=CC2=CC(=O)C(C)(OC(=O)c3cnc4ccccc4n3)C(=O)C2=CO1 (stereo not drawn)	-3.7%	7.4%	-0.5	-3.9	3.8%
SMILES	VP16 counter	ELG1 repair inh	FBPA coupling cs	TSHR antag	RORgamma inh
CCN(CCNC(=O)CN(C)S(=O)(=O)c1cccc2nsnc12)c1ccccc1	12.0%	23.1µM*	-8.7	16.7	26.0%
CCCCn1c(N)c(N(CC)C(=O)c2cc(S(=O)(=O)N3CCCCCC3)ccc2OC)c(=O)[nH]c1=O	.	14.5%	.	-4.4	.
Cc1ccc(-n2c(Cc3ccccc3)n[nH]c2=S)cc1	10µM*	0.0%	4.7	1.7	3.98µM*
O=C(C[n+]1ccccc1)Nc1ccccc1[N+](=O)[O-]	-4.7%	1.0%	2.6	1.9	-9.3%
CCCCc1nc2n[nH]c(N)c2c2c1CCCC2	5.5%	8.7%	-0.8	-6.8	-0.6%
COc1cc(NC(=O)NNC(=O)c2cc3occc3n2C)cc(OC)c1OC	?	20.0%	.	36.1	-34.7%
CCCC[C@@H](CNC)NC[C@H](NCCCCC1CCCCC1)C(C)C	?	-13.2%	0.1	18.0	15.8µM*
COCCCn1c(=O)c2ccccc2n(Cc2ccccc2C)c1=O	-12.7%	-6.4%	3.7	8.3	0.9%
CN(C)S(=O)(=O)N(CC(=O)Nc1ccc2ccccc2c1)c1ccccc1	-11.2%	23.1µM*	-1.5	-6.9	-7.9%
CC(=O)OCC(=O)[C@@]1(O)CCC2C3CCC4=CC(=O)CC[C@]4(C)C3C(O)C[C@]21C (stereo partly drawn)	6.7%	.	0.5	.	7.6%
Cc1c(C(=O)N2CCCCC2)c(S(=O)(=O)NCCc2ccc(S(N)(=O)=O)cc2)c(C)n1C	0.9%	2.0%	4.5	-0.3	-21.9%
COc1ccc(NC(=O)c2cncc(Br)c2)cc1S(N)(=O)=O	3.9%	-0.5%	-0.5	0.1	11.2µM*
Cc1nnc(N/N=C/c2ccc(-c3ccccc3F)o2)n1N	?	?	-21.2	1.8	7.94µM*
COc1cccc(/C=N/Nc2ccc(S(=O)(=O)O)cc2)c1O	-13.9%	?	0.0	-2.2	-24.4%
COc1ccc(C(=O)NC(=S)N(Cc2ccccc2)Cc2ccccc2)cc1	0.562µM*	?	6.1	-0.4	0.159µM*
CCN(C(=O)CSc1nc2ccccc2o1)c1c(N)n(Cc2ccccc2)c(=O)[nH]c1=O	.	?	.	2.4	.
c1ccc(-c2ccc(-c3nccc4ccccc34)[nH]2)cc1	10µM*	?	-1.0	-8.3	5.01µM*
CN1/C(=N\O)c2cccc3cccc1c23	-0.3%	?	-47.1*	-5.1	3.9%
CSCCC(N=C1NS(=O)(=O)c2ccccc21)C(=O)N1CCCC(C(N)=O)C1 (stereo not drawn)	.	14.8%	.	5.1	.

Screens deposited in PubChem BioAssay by National Center for Advancing Translational Sciences (NCATS).
